Source: PubChem BioAssay (Tox21)
Values joined by “and” are separate entries in the source; they are usually repeats but may differ in a detail not shown here. Equal values may be shown once. Results filed as inconclusive are left out. A call without a number means that no potency is given here. More than one record can exist for a structure, and the calls need not agree. Active and inactive are the calls of the source. Calls come from the whole dose curve; as a rule, active = well fitted curve in the direction sought with a large enough effect in the repeat runs; inconclusive = weak or mixed curves; inactive = no such curve, though single readings can be large; an effect the other way counts as inactive or inconclusive.

Tests used:
[1] = Human pregnane X receptor (PXR) small molecule agonists, qHTS cell viability counter screen (AID 1346977); note: nearly all actives have a fitted effect of over 50% in size; note: potency is the fitted concentration of half-maximal effect
In short: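 Same-well viability read: CellTiter-Fluor added after 23 hr compound exposure, fluorescence measured 1 hr later. Cells were PXR-Luc HepG2 seeded at 2,000/well in 5% charcoal-stripped FBS medium, rested 5 hr before dosing at 37 C.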

[2] = Caspase-3/7 induction in HepG2 cells by small molecules, qHTS assay (AID 1346978); note: nearly all actives have a fitted effect of over 15% in size; note: potency is the fitted concentration of half-maximal effect
In short: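 Wild-type HepG2 cells (2,000/well) were settled 5 h at 37 C, 5% CO2, then exposed to compounds in DMSO for 17 h. Caspase-3/7 activity was read by luminescence 30 min after adding Caspase-Glo 3/7 reagent at room temperature.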

[3] = Caspase-3/7 induction in CHO-K1 cells by small molecules, qHTS cell viability counter screen (AID 1346979); note: nearly all actives have a fitted effect of over 35% in size; note: potency is the fitted concentration of half-maximal effect
In short: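 Cytotoxicity counter screen: CellTiter-Fluor added to compound-treated wild-type CHO-K1 cells at 16 h (37C, 5% CO2), fluorescence measured 1 h later; same wells as caspase-3/7 measurement.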

[4] = Caspase-3/7 induction in CHO-K1 cells by small molecules, qHTS assay (AID 1346980); note: nearly all actives have a fitted effect of over 15% in size
In short: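 Wild-type cells were seeded at 1,500 per well and settled 5 hr at 37 C, 5% CO2, then exposed to DMSO-dissolved compounds for 17 hr. Caspase-Glo 3/7 reagent was added, and luminescence was read after 30min at room temperature.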

[5] = Caspase-3/7 induction in HepG2 cells by small molecules, qHTS cell viability counter screen (AID 1346981); note: nearly all actives have a fitted effect of over 30% in size; note: potency is the fitted concentration of half-maximal effect
In short: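 Steps: seed 2,000 HepG2 cells per well; incubate 5 hr at 37 C; pin-add compounds in DMSO; incubate 16 hr; add CellTiter-Fluor; after 1 hr at 37 C and 5% CO2, read fluorescence.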

[6] = biological target: Nuclear receptor subfamily 1 group I member 2 (Rattus norvegicus) (UniProt Q9R1A7); test: Rat pregnane X receptor (rPXR) activation by small molecules, qHTS assay (AID 1346983); settings: rPXR luciferase reporter cells, One-Glo luminescence, 24 h; stronger effect = higher value; note: nearly all actives have a fitted effect of over 20% in size
In short: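 Cell-based rPXR luciferase reporter assay, 2,000 cells per well, rested 5hr at 37 C before compound addition in DMSO, then 24 hr at 37 C. One-Glo reagent was added and luminescence read after 30 min at room temperature.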

[7] = biological target: Nuclear receptor subfamily 1 group I member 2 (Homo sapiens) (UniProt O75469); test: Human pregnane X receptor (PXR) activation by small molecules, qHTS assay (AID 1346985); note: nearly all actives have a fitted effect of over 40% in size
In short: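 DPX-2 cells (HepG2 co-transfected with a PXR response element and a CYP3A4-promoter luciferase construct) were seeded at 2,000 per well, rested 5 hr at 37C, then exposed to DMSO-dissolved compounds for 24 hr. Activation was read as luciferase luminescence.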

[8] = biological target: Cytochrome P450 2D6 (Homo sapiens) (UniProt P10635); test: Cytochrome P450 Family 2 Subfamily D Member 6 (CYP2D6) small molecule antagonists: luciferase reporter qHTS assay (AID 1671196); note: nearly all actives have a fitted effect of over 50% in size; note: potency is the fitted concentration of half-maximal effect
In short: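 P450-Glo format: CYP2D6 converts a proluciferin substrate to luciferin in an NADPH-driven reaction lasting 1 h at room temperature. Light output, proportional to CYP2D6 activity, reflects interference by test chemicals.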

[9] = biological target: Cytochrome P450 2C19 (Homo sapiens) (UniProt P33261); test: Cytochrome P450 Family 2 Subfamily C Member 19 (CYP2C19) small molecule antagonists: luciferase reporter qHTS assay (AID 1671197); note: nearly all actives have a fitted effect of over 65% in size; note: potency is the fitted concentration of half-maximal effect
In short: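 Inhibition of CYP2C19 was scored from loss of luminescence in a P450-Glo proluciferin substrate assay, NADPH-started and run 1 h at 37C, with ketoconazole as positive control.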

[10] = biological target: Cytochrome P450 2C9 (Homo sapiens) (UniProt P11712); test: Cytochrome P450 Family 2 Subfamily C Member 9 (CYP2C9) small molecule antagonists: luciferase reporter qHTS assay (AID 1671198); note: nearly all actives have a fitted effect of over 50% in size; note: potency is the fitted concentration of half-maximal effect
In short: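 CYP2C9 activity was measured with a P450-Glo proluciferin substrate. Enzyme–substrate mix was held with compound for 10 min at room temperature, then NADPH regeneration solution was added for 1 h at 37C. Luciferin product was read as luminescence.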

[11] = biological target: Cytochrome P450 1A2 (Homo sapiens) (UniProt P05177); test: Cytochrome P450 Family 1 Subfamily A Member 2 (CYP1A2) small molecule antagonists: luciferase reporter qHTS assay (AID 1671199); note: nearly all actives have a fitted effect of over 50% in size; note: potency is the fitted concentration of half-maximal effect
In short: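 Inhibition of CYP1A2 conversion of proluciferin to luciferin, detected by luminescence. Reaction run 1 h at room temperature with NADPH regeneration after brief compound preincubation.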

[12] = biological target: Voltage-gated inwardly rectifying potassium channel KCNH2 (Homo sapiens) (UniProt Q12809); test: Human Ether-a-go-go-Related Gene (hERG) channel small molecule antagonists: fluorescence cell-based qHTS assay (AID 1671200); note: nearly all actives have a fitted effect of over 50% in size; note: potency is the fitted concentration of half-maximal effect
In short: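 Thallium flux as potassium surrogate: FluxOR II dye loaded 1 h at room temperature into hERG-expressing U2OS cells, then stimulus buffer added after 10 min. Kinetic 480 nm excitation/540 nm emission read, 2 min.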

[13] = biological target: Cytochrome P450 3A4 (Homo sapiens) (UniProt P08684); test: Cytochrome P450 Family 3 Subfamily A Member 4 (CYP3A4) small molecule antagonists: luciferase reporter qHTS assay (AID 1671201); note: nearly all actives have a fitted effect of over 50% in size; note: potency is the fitted concentration of half-maximal effect
In short: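 Recombinant human CYP3A4 converts a proluciferin substrate to luciferin over 1 h at room temperature after NADPH regeneration solution is added (compound preincubated 10 min); detection reagent stops reaction, luminescence read 20 min later as relative units.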

[14] = biological target: Nuclear receptor subfamily 1 group I member 2 (Homo sapiens) (UniProt O75469); test: Human pregnane X receptor (PXR) small molecule agonists, qHTS assay (AID 1346982); note: nearly all actives have a fitted effect of over 35% in size; note: potency is the fitted concentration of half-maximal effect
In short: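 Agonist mode qHTS: PXR-Luc HepG2 cells plated 5 hr before DMSO-dissolved compounds were pinned in, cultured 24 hr at 37 C, 5% CO2; ONE-Glo luminescence readout.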

Sequence of Nuclear receptor subfamily 1 group I member 2 (Homo sapiens) (O75469 whole entry, looked up): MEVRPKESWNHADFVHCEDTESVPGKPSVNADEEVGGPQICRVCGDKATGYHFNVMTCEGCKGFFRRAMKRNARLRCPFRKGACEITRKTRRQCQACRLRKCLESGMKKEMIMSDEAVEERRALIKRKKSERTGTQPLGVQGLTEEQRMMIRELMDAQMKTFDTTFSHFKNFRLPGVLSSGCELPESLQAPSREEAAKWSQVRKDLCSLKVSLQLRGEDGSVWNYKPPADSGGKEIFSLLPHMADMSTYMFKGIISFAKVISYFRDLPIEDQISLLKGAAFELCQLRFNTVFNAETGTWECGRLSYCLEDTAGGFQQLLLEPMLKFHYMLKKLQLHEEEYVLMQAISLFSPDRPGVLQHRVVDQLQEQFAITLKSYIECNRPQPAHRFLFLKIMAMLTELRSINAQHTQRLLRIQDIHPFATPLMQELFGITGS
Sequence of Cytochrome P450 1A2 (Homo sapiens) (P05177 whole entry, looked up): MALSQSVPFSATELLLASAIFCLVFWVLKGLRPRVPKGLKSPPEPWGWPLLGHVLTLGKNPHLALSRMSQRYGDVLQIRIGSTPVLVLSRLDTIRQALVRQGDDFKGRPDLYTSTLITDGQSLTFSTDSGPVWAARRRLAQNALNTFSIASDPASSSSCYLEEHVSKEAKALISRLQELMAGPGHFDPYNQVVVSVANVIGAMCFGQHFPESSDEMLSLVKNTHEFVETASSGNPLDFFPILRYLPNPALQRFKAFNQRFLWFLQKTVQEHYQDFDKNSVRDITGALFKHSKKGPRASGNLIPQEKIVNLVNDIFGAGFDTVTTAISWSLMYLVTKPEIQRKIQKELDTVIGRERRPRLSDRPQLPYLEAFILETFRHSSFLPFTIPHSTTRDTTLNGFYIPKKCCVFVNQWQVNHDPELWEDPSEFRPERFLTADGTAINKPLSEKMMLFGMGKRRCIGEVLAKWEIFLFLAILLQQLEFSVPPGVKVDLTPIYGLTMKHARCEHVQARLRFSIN
Sequence of Cytochrome P450 2D6 (Homo sapiens) (P10635 whole entry, looked up): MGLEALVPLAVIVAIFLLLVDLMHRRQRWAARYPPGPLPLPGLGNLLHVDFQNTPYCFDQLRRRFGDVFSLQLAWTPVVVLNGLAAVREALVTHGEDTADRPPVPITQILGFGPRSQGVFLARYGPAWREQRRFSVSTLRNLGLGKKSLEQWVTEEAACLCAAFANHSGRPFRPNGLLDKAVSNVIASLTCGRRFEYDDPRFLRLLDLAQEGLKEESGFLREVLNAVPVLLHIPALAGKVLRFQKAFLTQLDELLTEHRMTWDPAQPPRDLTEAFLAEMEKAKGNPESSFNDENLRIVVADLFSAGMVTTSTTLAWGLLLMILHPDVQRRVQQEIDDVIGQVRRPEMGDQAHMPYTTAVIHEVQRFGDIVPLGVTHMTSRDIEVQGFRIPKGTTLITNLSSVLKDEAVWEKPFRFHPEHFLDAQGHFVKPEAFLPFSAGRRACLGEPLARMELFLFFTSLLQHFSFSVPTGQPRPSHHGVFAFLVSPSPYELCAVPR
Sequence of Voltage-gated inwardly rectifying potassium channel KCNH2 (Homo sapiens) (Q12809 whole entry, looked up): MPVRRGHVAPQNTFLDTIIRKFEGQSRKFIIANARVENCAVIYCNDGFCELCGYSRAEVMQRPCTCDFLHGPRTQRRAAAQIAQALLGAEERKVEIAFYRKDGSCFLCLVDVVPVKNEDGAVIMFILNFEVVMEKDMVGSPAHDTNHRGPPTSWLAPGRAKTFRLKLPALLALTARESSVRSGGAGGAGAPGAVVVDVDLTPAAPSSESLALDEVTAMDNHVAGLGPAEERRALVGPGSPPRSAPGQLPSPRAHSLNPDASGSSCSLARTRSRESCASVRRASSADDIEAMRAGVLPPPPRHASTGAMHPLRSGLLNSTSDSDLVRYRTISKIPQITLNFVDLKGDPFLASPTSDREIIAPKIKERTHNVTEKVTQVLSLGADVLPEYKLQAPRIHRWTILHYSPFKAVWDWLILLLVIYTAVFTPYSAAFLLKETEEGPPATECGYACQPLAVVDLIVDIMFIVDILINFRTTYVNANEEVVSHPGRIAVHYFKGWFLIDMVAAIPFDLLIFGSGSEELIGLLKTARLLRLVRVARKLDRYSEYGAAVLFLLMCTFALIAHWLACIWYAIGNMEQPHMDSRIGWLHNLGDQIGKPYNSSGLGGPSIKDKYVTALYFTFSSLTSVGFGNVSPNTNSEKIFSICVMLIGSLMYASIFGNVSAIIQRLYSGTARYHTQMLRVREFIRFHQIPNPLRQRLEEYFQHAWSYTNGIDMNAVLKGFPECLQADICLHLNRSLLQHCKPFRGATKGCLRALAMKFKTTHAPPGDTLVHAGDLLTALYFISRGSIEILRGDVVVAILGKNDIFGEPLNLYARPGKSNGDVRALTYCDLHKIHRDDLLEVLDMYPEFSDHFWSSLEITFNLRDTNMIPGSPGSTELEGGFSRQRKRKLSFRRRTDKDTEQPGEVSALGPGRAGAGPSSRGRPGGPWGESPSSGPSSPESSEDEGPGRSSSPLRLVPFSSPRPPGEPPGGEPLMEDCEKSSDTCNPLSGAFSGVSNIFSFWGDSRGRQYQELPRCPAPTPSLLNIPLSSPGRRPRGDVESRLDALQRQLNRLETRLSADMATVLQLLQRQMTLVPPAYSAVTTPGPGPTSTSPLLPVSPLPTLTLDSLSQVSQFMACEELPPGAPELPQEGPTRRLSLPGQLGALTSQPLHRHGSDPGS
Sequence of Cytochrome P450 3A4 (Homo sapiens) (P08684 whole entry, looked up): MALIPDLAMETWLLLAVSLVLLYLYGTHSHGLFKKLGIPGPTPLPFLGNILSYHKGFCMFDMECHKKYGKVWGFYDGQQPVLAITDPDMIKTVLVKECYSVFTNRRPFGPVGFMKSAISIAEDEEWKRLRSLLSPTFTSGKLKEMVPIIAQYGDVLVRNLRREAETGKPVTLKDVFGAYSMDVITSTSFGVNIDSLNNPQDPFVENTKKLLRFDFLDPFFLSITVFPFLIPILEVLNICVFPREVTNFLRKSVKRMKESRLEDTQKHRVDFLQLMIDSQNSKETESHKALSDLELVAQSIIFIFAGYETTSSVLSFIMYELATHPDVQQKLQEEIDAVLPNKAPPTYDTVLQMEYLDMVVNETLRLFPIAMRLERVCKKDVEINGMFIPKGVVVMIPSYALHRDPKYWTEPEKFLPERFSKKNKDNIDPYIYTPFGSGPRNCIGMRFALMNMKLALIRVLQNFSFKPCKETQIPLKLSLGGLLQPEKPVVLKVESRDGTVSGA
Sequence of Cytochrome P450 2C9 (Homo sapiens) (P11712 whole entry, looked up): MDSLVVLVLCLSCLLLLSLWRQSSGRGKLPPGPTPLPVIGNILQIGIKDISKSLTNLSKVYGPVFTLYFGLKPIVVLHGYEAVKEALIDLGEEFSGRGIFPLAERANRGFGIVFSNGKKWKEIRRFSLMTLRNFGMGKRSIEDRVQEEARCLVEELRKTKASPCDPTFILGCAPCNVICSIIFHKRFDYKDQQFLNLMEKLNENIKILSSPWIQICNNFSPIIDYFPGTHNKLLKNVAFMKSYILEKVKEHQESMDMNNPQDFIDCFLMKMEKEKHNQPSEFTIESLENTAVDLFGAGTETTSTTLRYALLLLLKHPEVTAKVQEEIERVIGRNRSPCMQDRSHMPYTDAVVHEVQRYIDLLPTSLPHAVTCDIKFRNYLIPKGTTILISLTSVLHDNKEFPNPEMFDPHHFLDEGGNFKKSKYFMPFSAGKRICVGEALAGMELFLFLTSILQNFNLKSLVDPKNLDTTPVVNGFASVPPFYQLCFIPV
Sequence of Nuclear receptor subfamily 1 group I member 2 (Rattus norvegicus) (Q9R1A7 whole entry, looked up): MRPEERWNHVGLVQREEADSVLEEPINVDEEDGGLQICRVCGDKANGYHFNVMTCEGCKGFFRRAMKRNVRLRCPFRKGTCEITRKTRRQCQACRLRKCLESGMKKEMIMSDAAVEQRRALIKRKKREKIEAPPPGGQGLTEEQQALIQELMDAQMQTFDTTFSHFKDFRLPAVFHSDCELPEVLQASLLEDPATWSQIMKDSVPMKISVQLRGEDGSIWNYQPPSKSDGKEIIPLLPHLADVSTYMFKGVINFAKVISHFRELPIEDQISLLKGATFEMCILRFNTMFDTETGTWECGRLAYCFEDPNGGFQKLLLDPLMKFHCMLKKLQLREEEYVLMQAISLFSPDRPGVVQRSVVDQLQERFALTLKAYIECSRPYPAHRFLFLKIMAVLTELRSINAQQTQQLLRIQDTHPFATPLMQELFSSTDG
Sequence of Cytochrome P450 2C19 (Homo sapiens) (P33261 whole entry, looked up): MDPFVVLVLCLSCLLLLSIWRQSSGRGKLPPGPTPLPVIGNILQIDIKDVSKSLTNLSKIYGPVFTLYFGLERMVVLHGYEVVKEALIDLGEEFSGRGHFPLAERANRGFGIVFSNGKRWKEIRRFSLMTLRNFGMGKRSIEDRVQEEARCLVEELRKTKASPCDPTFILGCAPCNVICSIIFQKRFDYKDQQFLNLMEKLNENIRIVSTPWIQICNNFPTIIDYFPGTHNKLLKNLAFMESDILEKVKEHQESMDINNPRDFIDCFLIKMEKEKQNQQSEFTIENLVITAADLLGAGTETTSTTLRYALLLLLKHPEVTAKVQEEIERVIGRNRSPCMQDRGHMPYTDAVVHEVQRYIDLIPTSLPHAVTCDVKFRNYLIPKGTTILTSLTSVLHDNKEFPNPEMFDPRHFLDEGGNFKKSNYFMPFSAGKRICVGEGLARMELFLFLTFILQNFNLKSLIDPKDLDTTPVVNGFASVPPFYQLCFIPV

Structure (SMILES) | Potency [1] | Potency [2] | Potency [3] | Potency [4] | Potency [5] | max activation [6] | Potency [7] | Potency [8] | Potency [9] | Potency [10] | Potency [11] | Potency [12] | Potency [13] | Potency [14]
COc1ccc(Cc2cnc(N)nc2N)cc1OC | inactive | inactive | inactive | inactive | inactive | 10.3% (inactive) | inactive | inactive | inactive | inactive | inactive | inactive | inactive | –
[Cl][In]([Cl])[Cl] | inactive | inactive | inactive | inactive | inactive | -5.91% (inactive) | inactive | inactive | inactive and 35.6 µM (active) | inactive | 37.7 µM (active) | inactive | inactive | –
CO[Si](OC)(OC)c1ccccc1 | inactive | inactive | inactive | inactive | inactive | – | – | inactive | inactive | inactive | – | inactive | – | inactive
CC(C)(C)NC(=O)[C@@H]1CN(Cc2cccnc2)CCN1C[C@@H](O)C[C@@H](Cc1ccccc1)C(=O)N[C@H]1c2ccccc2C[C@H]1O | inactive | inactive | inactive | inactive | inactive | 4.92% (inactive) | – | – | – | – | – | inactive | – | –
CC1COc2c(N3CCN(C)CC3)c(F)cc3c(=O)c(C(=O)O)cn1c23 (stereo not given) | inactive | inactive | inactive | inactive | inactive | -3.36% (inactive) | – | inactive | inactive | inactive | inactive | inactive | – | –
Clc1ccc2c(c1)C(N1CCNCC1)=Nc1ccccc1O2 | 29.8 µM (active) | inactive | inactive | inactive | inactive | – | – | 3.99 µM (active) and 3.09 µM (active) | 63.3 µM (active) and inactive | 17.8 µM (active) and inactive | – | 43.6 µM (active) and 19 µM (active) | 7.96 µM (active) and 4.9 µM (active) | inactive
O=C(Oc1ccccc1)c1ccccc1O | inactive | inactive | inactive | inactive | inactive | – | – | inactive | inactive | 35.6 µM (active) and 24.5 µM (active) | 35.7 µM (active) and 35.6 µM (active) and 28.8 µM (active) | inactive | inactive | –
Nc1nc(=S)c2[nH]cnc2[nH]1 | inactive | inactive | 5.31 µM (active) and 9.69 µM (active) and 3.76 µM (active) | inactive | – | -4.65% (inactive) | inactive | inactive | 30.9 µM (active) | 38.9 µM (active) and 71 µM (active) and 30.9 µM (active) | 30.9 µM (active) and 35.6 µM (active) | – | inactive | inactive
CNCCC(Oc1ccc(C(F)(F)F)cc1)c1ccccc1 (stereo not given) | 24 µM (active) and 26.6 µM (active) | 26.9 µM (active) | 67.7 µM (active) and 29.8 µM (active) | – | 60.3 µM (active) | – | – | – | – | – | – | – | – | –
CC[C@]1(O)C[C@@H]2CN(CCc3c([nH]c4ccccc34)[C@@](C(=O)OC)(c3cc4c(cc3OC)N(C)[C@H]3[C@@](O)(C(=O)OC)[C@H](OC(C)=O)[C@]5(CC)C=CCN6CC[C@]43[C@@H]65)C2)C1 | 15 µM (active) and 26.6 µM (active) | inactive | 1.33 µM (active) and 119 nM (active) | inactive | 29.8 µM (active) | – | – | – | – | – | – | inactive | – | –
CC(N)=O | inactive | inactive | inactive | inactive | inactive | – | – | inactive | inactive | – | – | inactive | inactive | –
c1ccc2cc3c(ccc4ccccc43)cc2c1 | – | inactive | inactive | inactive | inactive | – | – | 35.7 µM (active) | 50.2 µM (active) | 25.2 µM (active) | 897 nM (active) and 894 nM (active) | inactive | inactive | 27.4 µM (active) and 10.9 µM (active)
OCC(CO)N[C@H]1C[C@](O)(CO)[C@@H](O)[C@H](O)[C@H]1O | – | inactive | inactive | inactive | inactive | -3.54% (inactive) | inactive | inactive | inactive | inactive | inactive | inactive | inactive | inactive
CCC(C)(C)C(=O)O[C@H]1C[C@@H](C)C=C2C=C[C@H](C)[C@H](CC[C@@H]3C[C@@H](O)CC(=O)O3)[C@H]21 | – | inactive | inactive | inactive | – | – | – | – | – | – | – | – | – | –
CC(C)(C)c1ccc(O)c(C(C)(C)C)c1 | inactive | 30.5 µM (active) and 54.5 µM (active) | 60.9 µM (active) and 54.5 µM (active) | – | – | – | – | 19.9 µM (active) | 9.99 µM (active) and 17.8 µM (active) | 12.6 µM (active) and 11.2 µM (active) | 35.4 µM (active) and 56.4 µM (active) | – | 35.6 µM (active) | –
Cc1cccc2n[nH]nc12 | inactive | inactive | inactive | inactive | inactive | – | – | inactive | inactive | inactive | – | inactive | inactive | –
CCN(CC)CCOc1ccc(/C(=C(\Cl)c2ccccc2)c2ccccc2)cc1 | 39.4 µM (active) and 26.6 µM (active) | – | 55.6 µM (active) | – | 55.6 µM (active) | – | – | – | – | – | – | – | – | –
